PubChem BioAssay (EPA / NIEHS)
Records with an inconclusive call do not appear. Activity calls are given as the source filed them. How the source made its calls: active means hit-call score of the fitted dose curve at least 0.9, where 1 is the maximum; inconclusive means response in the unintended direction; inactive means score below 0.9.

What follows are compounds tested against human Thyroid hormone Receptor beta (TRb), THRB (gene 7068) (UniProt P10828) (assay: ATG_hTRb_XSP2: Attagene TRANS-FACTORIAL Multi-Species (XSP2) HepG2 Assay for human Thyroid hormone Receptor beta (TRb) (AID 2283840);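 further: actives raise reporter mRNA so potency reflects agonist-like gain of signal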).
Sequence of human Thyroid hormone Receptor beta (TRb), THRB (gene 7068) (P10828 whole entry, looked up, the tested form may be a part): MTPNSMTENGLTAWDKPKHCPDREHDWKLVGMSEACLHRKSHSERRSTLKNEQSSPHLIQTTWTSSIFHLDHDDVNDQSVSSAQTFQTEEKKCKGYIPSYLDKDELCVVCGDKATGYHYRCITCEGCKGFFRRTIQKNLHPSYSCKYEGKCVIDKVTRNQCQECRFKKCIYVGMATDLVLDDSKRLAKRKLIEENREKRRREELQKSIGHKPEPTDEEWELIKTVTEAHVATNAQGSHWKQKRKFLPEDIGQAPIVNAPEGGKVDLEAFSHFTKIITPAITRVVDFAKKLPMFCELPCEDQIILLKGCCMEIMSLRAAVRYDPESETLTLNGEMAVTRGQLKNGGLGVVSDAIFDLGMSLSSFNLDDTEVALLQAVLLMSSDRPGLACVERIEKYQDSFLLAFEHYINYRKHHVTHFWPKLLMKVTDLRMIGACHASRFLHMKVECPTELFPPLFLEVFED
In short: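 Transient transfection of human HepG2 with multi-species NR-Gal4/GAL4-UAS reporter constructs; 24 h compound treatment; RNA isolation, reverse transcription, PCR and HpaI digest; capillary electrophoresis of labeled fragments; activity fitted upward versus DMSO.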

Row | SMILES | AC50 | outcome
1 | Oc1cc(Cl)ccc1Oc1ccc(Cl)cc1Cl | 4.77 µM (active) | 
2 | CC(C)(C)C(O)/C(=C\c1ccc(Cl)cc1Cl)n1cncn1 (stereo not given) |  | inactive
3 | COP(=S)(OC)Oc1ccc(SC)c(C)c1 |  | inactive
4 | CC1(C)C(C=C(Cl)Cl)C1C(=O)OC(C#N)c1ccc(F)c(Oc2ccccc2)c1 (stereo not given) |  | inactive
5 | O=S1OCC2C(CO1)C1(Cl)C(Cl)=C(Cl)C2(Cl)C1(Cl)Cl (stereo not given) |  | inactive
6 | CCCN(CCOc1c(Cl)cc(Cl)cc1Cl)C(=O)n1ccnc1 |  | inactive
7 | CCOCN(C(=O)CCl)c1c(C)cccc1CC |  | inactive
8 | O=C(O)C(F)(F)C(F)(F)C(F)(F)C(F)(F)C(F)(F)C(F)(F)C(F)(F)F |  | inactive
9 | COP(=S)(OC)Oc1ccc([N+](=O)[O-])cc1 |  | inactive
10 | Oc1ccc(Cl)cc1Cc1ccccc1 |  | inactive
